From PubChem
HIF activator – HIF pathway transcriptional activation. AID 1910. U2OS HRE-luciferase reporter, luminescence; normalized: DMSO 0%, desferrioxamine 100%. hit rate 0.32% among 300,000. activation, % at 7.5 µM (by protocol);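 active = mean activation of at least 10% of the iron chelator positive control signal, with at least half of replicates also reaching 10%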
ALR H2O2 inh – human ALR oxidase inhibition via reduced H2O2 | P55789 | purified ALR, DTT oxidation, H2O2 HRP-luminol luminescence | inhibition, % (no concentration beside the values) | hit rate 3.8% among 290,000 | AID 485317;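 active = mean replicate inhibition above about 79%, with every replicate also reaching it, limit read from the data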
Target sequence (P55789 whole entry, looked up): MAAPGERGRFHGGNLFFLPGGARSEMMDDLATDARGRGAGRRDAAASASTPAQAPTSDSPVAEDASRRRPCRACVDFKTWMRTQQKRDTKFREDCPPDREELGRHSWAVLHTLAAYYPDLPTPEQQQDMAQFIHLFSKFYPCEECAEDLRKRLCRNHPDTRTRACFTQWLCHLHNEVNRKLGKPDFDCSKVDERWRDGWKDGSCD
SUMO Mot1 rescue – blocks SUMOylation pathway, rescuing yeast Mot1-301 growth; S. cerevisiae Mot1-301 growth rescue, ATP luminescence, 38.5C; percent above DMSO median, 100 means doubled; growth rescue, % at 18.8 µM; AID 2716; hit rate 1% among 320,000;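 active = every valid replicate shows activation above 250% relative to neutral control wells; inactive = the rest, any valid replicate at or below 250%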;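 note: OY570 slx delta 5 strain wells were the positive control but not used for scaling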
PfM18AAP inh-1 – PfM18AAP enzyme inhibition; recombinant PfM18AAP, H-Glu-NHMec fluorogenic cleavage; inhibition, % at 7.35 µM; hit rate 1.2% among 290,000;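 active = inhibition above the campaign mean inhibition over all tested compounds plus 3 SD, cut at about 28% in these data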;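 note: 0% = plate median of test compound wells and 100% = 2 mM ZnCl2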
PfM18AAP inh-2 – PfM18AAP inhibition, confirmation; shares compounds with PfM18AAP inh-1; recombinant PfM18AAP, H-Glu-NHMec fluorogenic cleavage; inhibition, % at 7.35 µM; hit rate 28% among 2,400; AID 2170;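 active = mean inhibition over replicate wells above the hit cutoff set for the earlier primary screen, cut at about 29% in these data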;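 note: 0% = median of test compound wells and 100% = 2 mM ZnCl2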
CTSL1 counter – Cathepsin L (human) inhibition, confirmation; shares compounds with PfM18AAP inh-1; purified cathepsin L1, Z-Leu-Arg-MCA fluorescence; inhibition, % at 5.96 µM; 2,400 tested, under 10 active;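 active = average inhibition across replicates above the hit cutoff set in the earlier primary screen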;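 note: 0% = median of test compound wells and 100% = Z-Phe-Ala-diazomethylketone 1 µM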
Target sequence (P07711 whole entry, looked up): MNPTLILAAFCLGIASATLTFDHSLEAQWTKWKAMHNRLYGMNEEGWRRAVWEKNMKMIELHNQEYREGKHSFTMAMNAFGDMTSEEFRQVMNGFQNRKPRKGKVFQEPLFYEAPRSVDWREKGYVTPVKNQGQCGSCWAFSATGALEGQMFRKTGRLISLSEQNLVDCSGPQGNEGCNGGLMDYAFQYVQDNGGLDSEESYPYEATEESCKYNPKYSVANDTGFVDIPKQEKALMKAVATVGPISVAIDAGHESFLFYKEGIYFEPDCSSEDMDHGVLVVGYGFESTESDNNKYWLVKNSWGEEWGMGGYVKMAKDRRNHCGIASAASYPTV
Active calls of the source: *; i = inactive; ? = inconclusive; . = not tested or not shown. An excerpt weighted towards active compounds, which were near 5.3% of everything screened.

SMILES	HIF activator	ALR H2O2 inh	SUMO Mot1 rescue	PfM18AAP inh-1	PfM18AAP inh-2	CTSL1 counter
CCC1(c2ccc(OC)cc2)NC(=O)N(CC(=O)NC2CCCCC2C)C1=O (centres undefined)	.	19	-3	.	.	.
COc1ccccc1NS(=O)(=O)c1cc(NC(=O)C(C)(C)C)ccc1N1CCOCC1	-1	-1	-14	.	.	.
Cc1nc2ccccc2nc1N/N=C/c1ccc(O)cc1	2	85*	-20	37*	10	-2
Cc1ccc(C(=O)NC(=S)NNC(=O)CCN2CCOCC2)cc1	0	98*	8	38*	-19	-3
O=[N+]([O-])c1ccc(N/N=C/c2ccc[nH]2)cc1	.	72	117	35*	-31	4
C/C(=C\c1ccccc1)C(=O)NCCCn1ccnc1	0	-6	8	0	.	.
Cc1ccnc(Nc2nc(-c3ccc(O)c(O)c3)cs2)c1	2	98*	-2	62*	47*	-1
COc1ccc(O)c(/C=N/c2sc(C)c(C)c2C#N)c1	0	8	69	42*	-23	-1
O=C(COc1ccccc1C(=O)N/N=C\c1ccc(O)c(O)c1)N/N=C/c1ccc(O)c(O)c1	0	99*	-7	76*	74*	0
O=C(CSc1nnc(C2CCCCC2)n1Cc1ccccc1)NCc1ccco1	0	8	3	-2	.	.
CCOC(=O)N1CCN(S(=O)(=O)c2ccc(C(=O)NNc3nc4c(C)cc(C)cc4s3)cc2)CC1	?	25	1	39*	-31	4
OCCCc1ccc(O)c(O)c1	0	20	224	45*	27	3
CN(/N=C/c1cc(Br)cc(Br)c1O)c1ccccc1	-1	-25	6	14	.	.
Cc1cc(NC(=O)CSCC(=O)N(c2ccc(F)cc2)C(C(=O)NC2CCCCC2)c2ccc(O)c(O)c2)no1 (centres undefined)	0	-3	-14	68*	52*	1
Cc1nc(N2C(=O)C(=O)/C(=C(/O)c3ccccc3)C2c2ccco2)sc1C (centres undefined)	0	0	-2	38*	-29	2
O=c1[nH]c(CSc2ncn[nH]2)nc2ccccc12	0	-2	-15	69*	73*	5
CC(C)Cn1c(-c2ccccc2F)n[nH]c1=S	0	5	0	32*	1	-1
O=C(COC(=O)c1ccc(F)c(S(=O)(=O)N2CCCCC2)c1)NCc1ccc(F)cc1	0	-16	-9	4	.	.
CCOc1ccc(CC(=O)C2C(=O)CCCC2=O)cc1OCC	0	0	142	33*	-25	-4
CCOc1ccc(/C=C(\C#N)C(=O)NCC2CCCO2)cc1OCC (centres undefined)	-1	-2	-8	2	.	.
N#C/C(=C\c1ccc(O)c(O)c1)S(=O)(=O)c1ccccc1	0	99*	-5	51*	24	5
CN1CCN(c2ccc(NC(=O)CSc3nnnn3-c3ccccc3Cl)cc2)CC1	1	3	-5	7	.	.
O=c1c2cn[nH]c2[nH]c(=S)n1-c1ccccc1Cl	0	14	22	37*	21	1
O=C(C1=NN[C@@H]2C(=O)N(Cc3ccccc3)C(=O)[C@H]12)c1ccc([N+](=O)[O-])cc1	0	.	-12	42*	-3	8
COc1ccc(-c2cn(-c3ccccc3)c(=S)[nH]2)cc1OC	2	-7	5	44*	11	-5
SMILES	HIF activator	ALR H2O2 inh	SUMO Mot1 rescue	PfM18AAP inh-1	PfM18AAP inh-2	CTSL1 counter
C/C(=N\Nc1ncc(Cl)cc1Cl)c1ccccn1	-3	.	.	38*	-11	-9
CSCCC1COC(c2cccs2)=N1 (centres undefined)	0	-18	-10	-4	.	.
CC/C(CC(=O)C(F)(F)F)=N\NC(=O)/C(C#N)=C/N(C)C	0	1	-5	43*	-54	8
CCOC(=O)Cc1csc(NC(=O)CSc2nnc(-c3ccc(C)cc3)o2)n1	0	-14	0	32*	-55	-3
COc1ccc(C)cc1N(C(=O)c1snc(C(N)=O)c1N)C(C(=O)NC1CCCC1)c1ccc(F)cc1 (centres undefined)	-1	.	61	-1	.	.
Cc1ccc(S(=O)(=O)NCCC(=O)NC2CCCCC2)cc1	.	.	-12	.	.	.
COc1cc(C(=O)Nc2ccc(C)c(S(=O)(=O)N(C)C)c2)ccc1OCC(=O)N1CCOCC1	1	-20	-5	.	.	.
Cc1ccc2c(c1)c1nnc(SCC(=O)Nc3cccc(Cl)c3C)nc1n2CC(=O)O	0	-10	-3	2	.	.
O=C(NNc1cccc(Cl)n1)Nc1ccc(F)cc1	0	7	16	52*	44*	-2
Cc1ccc(OCC(=O)N/N=C\c2cccn2C)c([N+](=O)[O-])c1	1	1	99	2	.	.
CN(Cc1ccccc1)C(=O)CC(c1ccccc1)c1cc(Cl)ccc1O (centres undefined)	.	-1	21	-1	.	.
CCCOc1ccc(-c2csc(NC(=O)CN3C(=O)CCC3=O)n2)cc1	0	1	-7	5	.	.
COc1ccc(CNC(=S)N/N=C/c2ccc(OC)c(OC)c2)cc1	1	6	0	3	.	.
CC1CCCC(C)N1C(=O)Cn1cnc2cc([N+](=O)[O-])ccc2c1=O (centres undefined)	-1	-17	6	2	.	.
CC(C)(C)c1ccc(OCC(=O)NCCN2CCOCC2)cc1	2	-9	-9	-2	.	.
COc1ccc(Cc2ccc(OC)c(N)c2)cc1N	1	?	-22	-6	.	.
O=C(Cc1ccccc1)Nc1ncccc1Cl	0	0	-1	.	.	.
CCc1cccc(C)c1NC(=O)CN1C(=O)NC(CCc2ccccc2)C1=O (centres undefined)	.	0	9	.	.	.
Cc1ccc(N(CC(=O)N2CCN(C3CCCCC3)CC2)S(=O)(=O)c2cccnc2)cc1	.	.	-6	5	.	.
CC1=NOC(=O)/C1=C/c1ccc(O)c(Cl)c1	-1	.	13	20	.	.
Nc1ccccc1C(=O)Nc1cccc(C(=O)O)c1	.	.	2	4	.	.
CC(OC(=O)CNC(=O)c1sc2ccccc2c1Cl)c1ccccc1 (centres undefined)	.	-3	1	.	.	.
O=C(N/N=C/c1ccc(OC(F)F)cc1)c1ccc(Br)cc1	-1	1	63	4	.	.
CCOc1ccc(S(=O)(=O)Nc2ccc(O)c(Sc3ncn[nH]3)c2)cc1	0	99*	-26	54*	27	-2
O=C(CSc1ccc2ccccc2c1)NCCc1ccc(O)c(O)c1	0	99*	18	57*	41*	4
COc1cccc(NC(=O)NC2(C(F)(F)F)Oc3ccccc3O2)c1	3	4	61	67*	34*	-1
O=C(CCC(=O)N1CCN(c2ccc(O)cc2)CC1)c1ccc(Br)cc1	0	41	180	42*	-19	2
CC(=O)Nc1cccc(NC(=O)CSc2ccc(-c3ccccn3)nn2)c1	3	-16	8	16	.	.
CC(C)(C)OC(=O)C[C@@H]1C/C=C\C[C@H](CC(=O)N[C@H](CO)Cc2ccccc2)C(=O)N[C@@H](Cc2c[nH]c3ccccc23)COC1=O	.	-3	0	.	.	.
